High-throughput results: PubChem BioAssay, NMMLSC
RGS4-Gao reg – human RGS4-Galphao interaction regulation | P09471 | Multiplexed bead flow cytometry, RGS4-Galphao binding; actives lie on both sides | binding response (% of control), % at 10 µM | 0.33% of 220,000 active; in the data active = binding response below about 49% or above about 150%; inactive = in between;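 note: fluorescent Galphao activated with aluminum fluoride binding bead-coupled RGS4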
RGS16-Gao HTS – regulators of human RGS16-Galphao interaction | O15492+P09471 | bead-based flow cytometry RGS16-Galphao binding, fluorescence; actives lie on both sides | binding response (% of control), % at 10 µM | 0.38% of 220,000 active | AID 1441;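 note: Galphao activated by GDP with aluminum fluoride before binding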
Target sequence (O15492 whole entry, looked up): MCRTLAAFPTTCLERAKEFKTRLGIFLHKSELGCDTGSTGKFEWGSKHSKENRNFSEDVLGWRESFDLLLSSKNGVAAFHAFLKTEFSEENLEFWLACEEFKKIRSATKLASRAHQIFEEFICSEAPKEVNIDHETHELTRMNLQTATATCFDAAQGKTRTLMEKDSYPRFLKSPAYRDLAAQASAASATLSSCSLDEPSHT
Target sequence (P09471 whole entry, looked up): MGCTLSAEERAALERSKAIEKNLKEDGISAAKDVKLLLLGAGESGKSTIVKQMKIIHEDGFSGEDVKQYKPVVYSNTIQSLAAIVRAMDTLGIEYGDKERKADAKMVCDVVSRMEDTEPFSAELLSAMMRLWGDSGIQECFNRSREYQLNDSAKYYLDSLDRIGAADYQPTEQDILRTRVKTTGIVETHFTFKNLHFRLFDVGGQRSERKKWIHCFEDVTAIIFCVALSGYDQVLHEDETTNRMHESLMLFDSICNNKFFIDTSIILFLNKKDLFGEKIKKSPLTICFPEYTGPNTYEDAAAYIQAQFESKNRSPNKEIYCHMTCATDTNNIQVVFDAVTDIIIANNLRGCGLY
GSH bead fluor – GSH bead compound fluorescence profile. fluorescence (KMESF) at 10 µM. AID 1776. GSH beads flow cytometry, compound fluorescence 488/530 nm; hits give high values. 0.25% of 190,000 active; in the data active = fluorescence above about 89;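 note: glutathione beads carrying GST-tagged Bcl family fusion proteins plus one bare bead set; values are compound well signal with DMSO vehicle wells as background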
RGS7-Gao reg – human RGS7-Galphao interaction regulation | P09471 | Multiplexed bead flow cytometry, RGS7-Galphao binding; actives lie on both sides | binding response (% of control), % at 10 µM | 0.35% of 220,000 active; in the data active = binding response below about 49% or above about 150%; inconclusive = no clear call, values can overlap the other calls; inactive = in between;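 note: fluorescent Galphao held in activated GDP-AlF4 state binding bead-coupled RGS7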
Avidin bead fluor – compound fluoresces at 488/530 nm on avidin beads; compound fluorescence 488/530 nm, flow cytometry; hits give high values; 0.38% of 220,000 active; fluorescence (KMESF) at 10 µM; in the data active = fluorescence above about 47
RGS8-Gao reg – regulators of human RGS8-Galphao interaction; multiplexed bead flow cytometry, RGS8-Galphao binding; actives lie on both sides; response (percent of control binding), % at 10 µM; 0.34% of 220,000 active; in the data active = response below about 60% or above about 140%; inactive = in between;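 note: Galphao activated as the GDP aluminium fluoride complex binding bead-coupled RGS8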
RGS-Gao – RGS4-Galphao interaction regulator (human); shares compounds with RGS16-Gao HTS; multiplexed bead flow cytometry, RGS–Galpha-o binding; RGS4–Galpha-o binding response, % at 10 µM; 99% of 1,600 active;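 note: fluorescently labeled Galpha-o bound to GDP with aluminium fluoride binding biotinylated RGS beads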
Avidin counter – counter-screen: compounds disrupting biotin binding to avidin beads. shares compounds with RGS16-Gao HTS. streptavidin beads, fluorescein-biotin binding, flow cytometry. inhibition, % at 10 µM. 1,700 tested, under 10 active;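 active = inhibition above 50%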;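 note: median green fluorescence of gated singlet beads compared with DMSO control wells; 0% = DMSO wells and 100% = complete loss of bead fluorescence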
RGS8-Gao confirm – confirmation of regulators of human RGS8-Galphao interaction. binding response (% of control), % at 10 µM. AID 1836. 3% of 1,700 active. shares compounds with RGS16-Gao HTS. bead-based flow cytometry RGS8-Galphao binding, fluorescence; actives lie on both sides; in the data active = binding response below about 72% or above about 130%; inactive = in between;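 note: Galphao activated as GDP AlF4 complex before binding bead RGS8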
RGS7-Gao confirm – RGS7-Galphao interaction regulation, single point confirmation | 7.8% of 1,700 active | response (percent of control binding), % at 10 µM | AID 1837 | shares compounds with RGS16-Gao HTS | bead-based flow cytometry RGS7-Galphao binding; actives lie on both sides; in the data active = response below about 75% or above about 130%; inactive = in between;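 note: fluorescent Galphao activated with GDP and aluminum fluoride binding bead-coupled RGS7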
RGS16-Gao conf – RGS16-Galphao interaction regulation, single point confirmation; shares compounds with RGS16-Gao HTS; response (% of control binding), % at 10 µM; bead-based flow cytometry, RGS16-Galphao binding; actives lie on both sides; 4% of 1,700 active; in the data active = response below about 74% or above about 130%; inactive = in between;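 note: Galphao activated as the GDP aluminium fluoride complex binding bead-coupled RGS16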
RGS4-Gao single – RGS4-Galphao interaction regulation, single point confirmation. AID 1840. shares compounds with RGS16-Gao HTS. binding response (% of control), % at 10 µM. 4% of 1,700 active. RGS4-Galphao binding, multiplexed bead flow cytometry; actives lie on both sides; in the data active = binding response below about 74% or above about 130%; inactive = in between
RGS19-Gao conf – RGS19-Galphao interaction regulation, single point confirmation. shares compounds with RGS16-Gao HTS. bead-based flow cytometry RGS19-Galphao binding; actives lie on both sides. response (percent of control binding), % at 10 µM. 5% of 1,700 active. AID 1841; in the data active = response below about 50% or above about 160%; inactive = in between;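 note: 100% = no compound control and 0% = blank background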
Active calls of the source: *; ? = inconclusive; nt = no result given; [ ] = dose if it differs, or a comment. Most compounds without a hit are left out; they make up all but 1.2% or so of the library. Unless noted, the rule behind the calls is not given here.

SMILES | RGS4-Gao reg | RGS16-Gao HTS | GSH bead fluor | RGS7-Gao reg | Avidin bead fluor | RGS8-Gao reg | Avidin counter | RGS8-Gao confirm | RGS7-Gao confirm | RGS16-Gao conf | RGS4-Gao single | RGS19-Gao conf | others
CCCNC(=O)Cn1sc2nc(C)cc(C)c2c1=O | 78 | 16* | nt | ? | 2 | 60 | 0 | 52* | 70* | 9.1* | 73* | 3.9* | RGS-Gao=78*
CC(=O)NCCc1nc2ccccc2n1Cc1cccc(C)c1 | 104 | 104 | nt | ? | 8 | 102 | nt | nt | nt | nt | nt | nt
N#C/C(=C\c1ccc(N2CCOCC2)o1)C(=O)NCCc1ccccc1 | 100 | 96 | 20 | 93 | 6 | 97 | nt | nt | nt | nt | nt | nt
CCN1CCN(C(=O)C2CCN(S(=O)(=O)c3cccc4cccnc34)CC2)CC1 | 104 | 192*[activator] | 20 | 115 | 13 | 120 | -1 | 101 | 100 | 105 | 103 | 103 | RGS-Gao=104*
CC(=O)N1C(Nc2ccc(Cl)cc2)CCN1c1ccccc1 (stereo unspecified) | nt | nt | 16 | nt | nt | nt | -1 | 102 | 98 | 98 | 101 | 88
CN(C1CCCCC1)S(=O)(=O)c1ccc(C(=O)N2CCN(c3nc4ccccc4s3)CC2)cc1 | 103 | 98 | 11 | 100 | 7 | 102 | nt | nt | nt | nt | nt | nt
Cc1cccc(N2CN(Cc3cccnc3)CNC2=S)c1 | 99 | 105 | 9 | 98 | 5 | 104 | nt | nt | nt | nt | nt | nt
Cc1nc2c3ccccc3nc(NNC(=O)CCC(=O)NC(C)C)n2n1 | 89 | 4.1* | 13 | 83 | 5 | 71 | 1 | 101 | 97 | 99 | 98 | 97 | RGS-Gao=89*
CCOC(=O)c1sc(NC(=O)C2CC2)cc1C | 100 | 100 | 24 | 100 | 6 | 100 | nt | nt | nt | nt | nt | nt
COc1ccccc1-n1c(-c2cn(C)nc2C)n[nH]c1=S | 93 | 13* | 6 | 96 | 0 | 66 | 0 | 89 | 93 | 85 | 88 | 84 | RGS-Gao=93*
Cc1nc2ccccc2nc1OCC(=O)Nc1cc(C(F)(F)F)ccc1N1CCOCC1 | 101 | 102 | 46 | 101 | 7 | 101 | nt | nt | nt | nt | nt | nt
CC1(C)CC(=O)C=C(NC2=CC3OC(c4ccccc4)OCC3OC2=O)C1 (stereo unspecified) | 94 | 98 | 11 | 98 | 14 | 98 | nt | nt | nt | nt | nt | nt
COCC1CCCCN1Cc1cn(-c2ccccc2)nc1-c1ccc2c(c1)OCO2 (stereo unspecified) | 116 | 113 | 11 | 182*[activator] | 69* | 104 | 0 | 100 | 95 | 97 | 98 | 76 | RGS-Gao=116*
CCC(=O)N1CCN(CCN=CC2=C(O)CC(C)(C)CC2=O)CC1 | 105 | 165 | 26 | 106 | 10 | 146*[activator] | 1 | 97 | 99 | 99 | 97 | 97 | RGS-Gao=105*
NC(=O)COC(=O)c1cc(Cl)cc(Cl)c1N | 98 | 97 | 10 | 92 | 9 | 100 | nt | nt | nt | nt | nt | nt
CCN(CC)C(=O)CSc1nc(O)cc(=O)n1CC | 126 | 113 | 14 | 166*[activator] | 156* | 97 | nt | nt | nt | nt | nt | nt | RGS-Gao=126*
